According to PubChem BioAssay (NCI):
“And” between values parts separate entries of the source, which are not always exact repeats. Equal values may be shown once. The panel holds about 83,000 compounds, 20% with a hit somewhere; the sample as a whole holds those more often.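 The test compound was applied at a single concentration to cells in 96-well plates for 48 hours, and percent growth was recorded.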 The source made the active and inactive calls. How the source made its calls: active means growth percent below 10; inactive means the rest.

What follows are molecules tested on HL-60(TB) leukemia (assay: NCI-60 one-dose screen, 48 h (100 = growth as untreated, 0 = no growth, -100 = all killed)). Conditions: 10 µM unless noted.

| SMILES | growth |
| --- | --- |
| Cc1nn(-c2ccccc2)c2nc(C)n(-c3ccc(Br)cc3)c(=O)c12 | -5.26% (active) |
| COC(=O)c1ccccc1C(=O)c1c(C)cc(C)cc1C | 84.6% (inactive) |
| O=C1CC(=NCC(=O)n2c(-c3ccccc3)nc3ccccc32)NN1 | 107% (inactive) |
| N#CCCN=Nc1c(O)[nH]c2ccc(F)cc12 | 110% (inactive) |
| COC(=O)CCOc1ccccc1 | 102% (inactive) |
| COc1cc(-c2nn(-c3cccc(NC(=O)c4ccccc4)c3)cc2-c2ccncc2)ccc1Cl | -18.8% (active) |
| Cc1ccc2sc3c(NCCCNCCO)nc4ccccc4c3c(=O)c2c1 | -0.607% (active) |
| O=C(/C=C\c1ccnc2ccccc12)c1ccc([N+](=O)[O-])cc1 | 47.1% (inactive) and 30.4% (inactive) |
| CC(C)(O)Cn1cc(-c2ccc3nc(OC4CC4)ccc3c2)c2c(N)ncnc21 | 97.3% (inactive) and 76.7% (inactive) |
| Clc1ccc(NC(Nc2ccc(Cl)cc2)C(Cl)(Cl)Cl)cc1 | 93.3% (inactive) and 83.6% (inactive) |
| CC(C)CCC(=O)[C@@H](C)[C@H]1[C@@H](OC2OCC(O)C(O)C2NS(C)(=O)=O)C[C@H]2[C@@H]3CC=C4C[C@@H](O)CC[C@]4(C)[C@H]3CC[C@]12C (stereo partly specified) | 7.32% (active) |
| CCc1ccc(Oc2cn[nH]c2-c2ccc(OCCc3ccc(F)cc3)cc2O)cc1 | 111% (inactive) |
| C#CCOc1ccc2ncnc(Nc3cccc(NC(=O)C=C)c3)c2c1 | 63.1% (inactive) |
| Cc1oc(-c2ccc(Cl)cc2)nc1/C=C/C(=O)c1ccccc1 | 97.1% (inactive) |
| N#CC1=C(N)Oc2c(ccc3ccccc23)C1c1ccc([N+](=O)[O-])cc1 (stereo unspecified) | 69.9% (inactive) |
| C(=N\OCCc1ccccc1)/c1ccccn1 | 99.3% (inactive) and 85.5% (inactive) |
| COCCn1cc(-c2nc(-c3cc4cccnc4n3CCOC)cs2)c2cc(OC)ccc21 | 95.6% (inactive) |
| O=C(CNS(=O)(=O)Cc1ccccc1)NNc1ccccc1 | 18% (inactive) |

| SMILES | growth |
| --- | --- |
| CN1C(=O)/C(=C/c2ccc(C(=O)Nc3ncc(Cc4ccc(Cl)cc4)s3)cc2)SC1=S | 57.6% (inactive) |
| Cn1cnc([N+](=O)[O-])c1S(=O)(=O)Oc1cccc2ccccc12 | 4.37% (active) |
| COc1ccc(C(=O)c2ccc(OC)c(OC)c2OC)cc1 | 22.3% (inactive) and -8.89% (active) |
| CCc1ccccc1-n1c(N)c(C#N)c(-c2ccc(N(C)C)cc2)c(C#N)c1=O | 96.4% (inactive) |
| Cc1ccc(Cn2c(N3CCC(C(=O)NCc4cccs4)CC3)nc3ccccc32)cc1 | -14.4% (active) |
| CC[C@]12C=CCN3CC[C@@]4(c5cc(NC(=O)CCC(=O)OCc6cn(Cc7ccc(F)cc7)nn6)c(OC)cc5N(C)[C@H]4[C@@](O)(C(=O)OC)[C@@H]1OC(C)=O)[C@@H]32 | 96.8% (inactive) |
| CN1[C@@H]2CC[C@H]1/C(=C\c1ccccc1)C(=O)/C2=C/c1ccccc1 | 37% (inactive) |
| CC(=O)Nc1cc(S(=O)(=O)O)cc2cc(S(=O)(=O)O)c(N=Nc3ccccc3)c(O)c12 | 109% (inactive) and 94.3% (inactive) |
| CCN1CCN(c2cc(C)nc(N(CCCNc3ccnc4cc(Cl)ccc34)Cc3cccs3)n2)CC1 | -50.3% (active) |
| Cc1ccc(NS(=O)(=O)c2ccc(C)cc2)cc1 | 87.5% (inactive) and 114% (inactive) |
| Clc1nc(Cl)c2ncn(C/C=C/Cn3cnc4c(Cl)nc(Cl)nc43)c2n1 | -2.68% (active) |
| Cn1cc(-c2csc(-c3c[nH]c4ccccc34)n2)c2cccnc21 | 11.5% (inactive) |
| COc1cc2c(cc1OCCCCC(=O)Nc1ccc(-c3nc4ccccc4s3)cc1)N=C[C@@H]1CCCN1C2=O | -47.2% (active) |
| COCCN(C(=O)c1ccc(F)cc1F)c1c(N)n(Cc2ccccc2)c(=O)[nH]c1=O | 132% (inactive) |
| COc1ccc(NC(=O)c2sc3nc(C)c(C(=O)/C=C/c4cccc(OC)c4)cc3c2N)cc1 | 33.6% (inactive) |
| N#Cc1cc(-c2nc3ccccc3s2)c(=O)n(NS(=O)(=O)c2ccc(Cl)cc2)c1N | 103% (inactive) |
| Nc1n[nH]c2ccc([C@H]3[C@@H]4C5CCC(C5)[C@@H]4c4c(ccc5[nH]ncc45)N3S(=O)(=O)C3CC3)cc12 (stereo partly specified) | -19.6% (active) |
| c1ccc2c(c1)cnc1ccccc12 | 94.9% (inactive) |
